The entries come from a sample that favours hits as a whole.
Giardia FBPA inh – Giardia lamblia aldolase inhibition; A8B2U2; purified Giardia FBPA; Potency, µM (series often up to 59.6 µM), for the others: at the top dose activity, negative = inhibition, actives largely listed as inhibitors; 290,000 compounds, 0.71% hits; AID 2451; note: potency is the fitted concentration of half-maximal effect; % is set by controls: 0 for no effect and ±100 for the full control effect; nearly all actives have a fitted effect of over 55% in size
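40 nM FBPA preincubated 10 min at RT with compound (up to 57.5 uM final), then substrate plus GAPDH/TPI/NAD/arsenate coupling and diaphorase/resazurin added. Fluorescence read after 20 min at RT, 525/598 nm.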
LmPK inhibitor – blocks Leishmania mexicana pyruvate kinase activity. Q27686. purified LmPK, Kinase-Glo ATP luminescence, 1 h. Potency, µM (titrated, usually from 57.5 µM), inactives show at the highest dose activity change, negative = inhibition, most hits filed as inhibitors. 290,000 compounds, 0.37% hits. AID 1721; note: potency is the fitted concentration of half-maximal effect; % is set by controls: 0 for no effect and ±100 for the full control effect
Target sequence (Q27686 whole entry, looked up): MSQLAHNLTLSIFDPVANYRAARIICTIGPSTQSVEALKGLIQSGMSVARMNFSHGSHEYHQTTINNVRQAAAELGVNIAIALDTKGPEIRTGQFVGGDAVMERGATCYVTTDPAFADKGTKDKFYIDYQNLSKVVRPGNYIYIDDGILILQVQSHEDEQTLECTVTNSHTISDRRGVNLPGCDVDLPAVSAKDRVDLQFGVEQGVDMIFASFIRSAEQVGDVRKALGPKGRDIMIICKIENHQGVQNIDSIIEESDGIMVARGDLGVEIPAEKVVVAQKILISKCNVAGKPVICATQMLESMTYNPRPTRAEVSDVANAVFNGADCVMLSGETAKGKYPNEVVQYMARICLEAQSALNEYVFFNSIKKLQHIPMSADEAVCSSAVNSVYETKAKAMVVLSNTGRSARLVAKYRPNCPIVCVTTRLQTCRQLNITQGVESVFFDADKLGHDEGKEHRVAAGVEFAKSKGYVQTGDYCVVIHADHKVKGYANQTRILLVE
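Pyruvate kinase activity monitored as ATP production (luciferase luminescence). Conditions: 0.1 nM enzyme, 0.5 mM PEP, 0.1 mM ADP, 1 h, RT; normalized against uninhibited and no-enzyme wells.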
RE007 growth inh – less growth of the S. pombe RE007 Vpr strain; S. pombe RE007 Vpr strain, BacTiter-Glo ATP luminescence, 24 h; Potency, µM (titrated, usually from 92.2 µM), for inactives: at the top dose activity change, negative = less growth, hits mostly inhibitors; 360,000 compounds, 0.21% hits; AID 651644; active = well fitted falling curve with a large enough effect; inconclusive = small, poorly fitted or top-dose-only effect; inactive = no such curve, though single readings can be large or run the other way; note: potency is the fitted concentration of half-maximal effect; % is set by controls: 0 for no effect and ±100 for the full control effect; nearly all actives have a fitted effect of over 50% in size
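Fission yeast strain RE007, carrying one chromosomally integrated HIV-1 vpr copy, was seeded at OD 0.01 in PMG+AL medium with 23 nL pinned compound. After 24 h at 30 °C and 99% humidity, viability was read by BacTiter-Glo luminescence.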
TbPYK inhibitor – T. brucei pyruvate kinase inhibition; TbPYK enzyme, Kinase-Glo Plus ATP luminescence, 45 min; 410,000 compounds, 0.12% hits; Q57TT1; Potency, µM (series often up to 76.8 µM), inactives show at the highest dose activity, negative = inhibition, usual class: inhibitors; AID 624173; note: potency is the fitted concentration of half-maximal effect; % is set by controls: 0 for no effect and ±100 for the full control effect; nearly all actives have a fitted effect of over 50% in size
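Screened from lowest to highest concentration, compounds were pinned into TbPYK/substrate mixtures, and ADP (130 uM final) was added. Plates sat at room temperature for 45 min prior to Kinase-Glo Plus detection by luminescence.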
Shiga toxin inh – blocks Shiga toxin action in Vero cells; inhibition, % at 38.7 µM; 290,000 compounds, 9.2% hits; Vero cells, Shiga toxin protein synthesis inhibition reporter; in the data active = inhibition mostly above about 28%, no sharp cut-off; inactive = mostly below about 43%; note: 0% is about no effect
CHX counter – counter-screen hit for Shiga toxin inhibitors, cycloheximide | max response, % | 300,000 compounds, 12% hits | AID 2314 | cell reporter, cycloheximide protein synthesis inhibition counterscreen; in the data active = max response mostly above about 13%, no sharp cut-off; inactive = mostly below about 14%; note: read at 38.3 µM for the half of the compounds with a filed dose; 0% is about no effect
Numbers without * were called inactive; ? = inconclusive; . = no result shown; + = active, no number; [ ] = remark or other dose. Unless noted, calls come from the whole dose curve; as a rule, active = well fitted curve in the direction sought with a large enough effect; inconclusive = small, poorly fitted or top-dose-only effect, or another doubt; inactive = no such curve, though single readings can be large; an effect the other way counts as inactive or inconclusive.

SMILES | Giardia FBPA inh | LmPK inhibitor | RE007 growth inh | TbPYK inhibitor | Shiga toxin inh | CHX counter
Cc1ccc(C)c(OCC(=O)N2CCCN(C)CC2)c1 | 2% | 1% | 2% | -11% | -2 | -2
Cc1[nH]n(-c2ccccc2)c(=O)c1C=NCCc1ccccc1 | 0% | -1% | 7% | 5% | 66* | 21*
COc1cc(-c2nnc(-c3ccco3)o2)ccc1OCc1ccccc1 | 0% | -4% | -9% | 4% | 59* | 39*
Cc1c(Cl)cccc1-n1ncc(C(=O)NC2CCCC2)c1C1CCN(C(=O)OC(C)(C)C)CC1 | . | . | . | 4% | . | .
Cc1c(NC(=O)c2cccs2)cccc1[N+](=O)[O-] | 5% | 2% | ? | -2% | -4 | 3
N#Cc1nc(-c2ccccc2F)oc1NCCc1ccccc1 | -7% | 3% | -4% | -1% | 37 | 41*
O=C(N/N=C/c1ccc(OC(=O)c2ccccc2)cc1)c1cccc(O)c1 | 4% | 6% | 12% | 7% | 39 | 33
CN(C)c1ccc(C(CNC(=O)c2cccs2)N(C)C)cc1 (centres undefined) | 5% | 0% | 1% | 2% | 51* | 50*
O=C(COc1ccc(S(=O)(=O)NC2CCCCC2)cc1)Nc1ccc(C(F)(F)F)cc1 | . | . | . | 1% | . | .
Cc1cccc(N=Nc2cn[nH]c2-c2ccco2)c1 | 0% | -4% | -9% | -3% | 100* | 54*
CCO[C@@H](Cc1ccc(OCCc2ccc(OS(C)(=O)=O)cc2)cc1)C(=O)O | . | . | . | -5% | . | .
COc1ccc(-c2csc(C(C)(NC(C)=O)c3ccccc3)n2)cn1 (centres undefined) | . | . | -6% | -1% | . | .
Cc1[nH]c2ccccc2c1/C=N/NC(=S)NC(C)C | -19% | 0% | 8% | -3% | -11 | 12
CCCCCCn1c(/C=C/c2ccccc2)nc2ccccc21 | . | . | . | -8% | 101* | 47*
O=C(Nc1nc(-c2ccccn2)cs1)C1CCCC1 | -25% | -15% | -6% | -15% | 100* | 57*
Cc1ccc(CN2CCN(C3CCN(S(=O)(=O)N(C)C)CC3)C(=O)C2=O)cc1 | . | . | . | -2% | . | .
O=[N+]([O-])c1cccnc1N/N=C/c1ccccc1O | 0% | 14µM* | 0% | -27% | 78* | 43*
O=C(COc1ccc(F)c(Cl)c1)c1ccc[nH]1 | 1% | -7% | -5% | -4% | 40 | 36*
CCOC(=O)CC(S(=O)(=O)c1ccccc1)S(=O)(=O)c1ccccc1 | . | . | 2µM* | -5% | . | .
COc1ccc(CNc2ncncc2-c2ccc(C(=O)N(C)C)cc2)c(OC)c1 | 4% | . | . | . | . | .
Cc1ccc(NC(=O)c2sc(Cl)nc2C)c(C)c1 | 2% | -1% | 39% | 5% | 1 | 12
C=CCOc1ccc(/C(O)=C2/C(=O)C(=O)N(CCCn3ccnc3)C2c2ccco2)cc1 (centres undefined) | -20% | -1% | 11% | 3% | 65* | 32*
O=C(C[C@@H]1C/C=C\C[C@@H](Cc2ccc(F)cc2)C(=O)OC[C@@H](Cc2ccccc2)NC1=O)N[C@H](CO)Cc1ccccc1 | . | . | -1% | 0% | . | .
CCOC(=O)N=S(N)(=O)c1ccccc1 (centres undefined) | -13% | 3% | -15% | 7% | -7 | 10
O=C(Nc1ccc(N2CCCCC2)cc1)c1ccc(F)cc1 | -2% | ? | -8% | -8% | 77* | 52*
SMILES | Giardia FBPA inh | LmPK inhibitor | RE007 growth inh | TbPYK inhibitor | Shiga toxin inh | CHX counter
CCC(=O)Nc1ccccc1C(=O)OCC(=O)c1ccc2ccccc2c1 | -8% | 11% | -1% | -11% | 12 | 11
CCC(=O)NC(=S)Nc1ccc(NC(=O)c2ccco2)c(OC)c1 | -28% | -2% | -2% | 13% | + | 10
COc1ccccc1C1CCN(Cc2cccc([N+](=O)[O-])c2)CC1 | 4% | 10% | 2% | 7% | 3 | -1
Cc1ccc(C=C(C#N)C(=O)c2ccccc2)cc1 | . | . | 2%[18.4 µM] | -9% | . | .
O=C1CCNc2ccc(-c3ccccc3)cc21 | ? | 0% | -15% | 3% | 75* | 38*
Cc1sc(=NC(=O)c2ccco2)n(C)c1-c1ccccc1 | 2% | -13% | -5% | 0% | 52* | 40*
Nc1sc(-c2ccccc2)cc1C(=O)N/N=C/c1ccc(Cl)cc1 | -8% | 2% | -3% | -7% | 34* | 9
CCOc1ccccc1Oc1nc(C)nc2c1oc1ccccc12 | . | . | . | 0% | . | .
CC(=O)c1cccc(N2C(=O)CN(S(C)(=O)=O)CC2(C)C(=O)NC2CCCC2)c1 (centres undefined) | . | . | . | 4%[15.4 µM] | . | .
O=c1oc2ccc3ccccc3c2cc1-c1nnc(Nc2ccccc2)s1 | . | . | . | 2% | . | .
Cc1ccc(-n2ncc3c(NCc4ccco4)ncnc32)cc1C | 4% | -1% | -10% | -3% | 91* | 51*
CC(C)(C)[C@@H]1CCC(=O)N(CC[C@H](N=[N+]=[N-])c2ccccc2)CC1 | -7% | -5% | -5% | -3% | 33* | 13*
Cc1ccc(CNS(=O)(=O)c2cc3c(cc2Cl)NC(=O)CO3)o1 | . | . | . | 5%[15.4 µM] | . | .
CNC(=O)CC1C(=O)N(C)C(=S)N1NC(=O)c1ccccc1 (centres undefined) | -3% | 3% | 4% | -5% | -5 | -2
O=C(/C(=C/c1ccc(Cl)cc1)c1nc2ccccc2[nH]1)c1ccccc1 | -1% | 3% | -4% | 3% | 41* | 37*
CN(c1cccc(Cl)c1)S(=O)(=O)c1cccc(C(=O)Nc2nc3ccccc3[nH]2)c1 | 13% | 2% | 5% | -5% | 32 | 24*
COc1cc(/C=N/n2c(-c3ccccc3)n[nH]c2=S)ccc1O | ? | ? | -7% | 6.3µM* | -2 | 6
c1ccc(Cn2c(-c3cncs3)nc3ccccc32)cc1 | 13% | -3% | 23% | -6% | 47 | 60*
Cc1ccc(NC(=O)CN2C(=O)S/C(=C\c3ccc(-c4cccc(C(=O)O)c4C)o3)C2=O)cc1 | -13% | 2% | . | . | 52 | 8
O=C(NCCCCCNC(=O)c1cccnc1)c1cccnc1 | 1% | 4% | 0% | 3% | -24 | -4
Cc1ccc2c(c1)c1c(c(=O)n(-c3ccccc3C)c(=O)n1Cc1cccc(F)c1)n2C | . | . | . | 4% | . | .
OCC1CCCN(C(=S)Nc2ccc(OC(F)F)cc2)C1 (centres undefined) | 0% | 1% | 6% | -8% | 63* | 26*
O=C(Nc1ccncc1)Nc1cccc(C(F)(F)F)c1 | 8% | -5% | -1% | -3% | 18 | 7
O=C(Nc1nc(-c2cc(Cl)sc2Cl)cs1)c1ccccc1 | -9% | 2% | -28% | -1% | 167* | 49*
Cc1cc(-n2c(=O)[nH]c(=O)n(C)c2=O)ccc1Oc1ccc(S(=O)(=O)C(F)(F)F)cc1 | . | . | . | -8% | . | .
c1ccc(-c2nc(N3CCCCCC3)c3ccccc3n2)nc1 | 4% | 2% | 23% | 1% | -5 | -2

Source: PubChem BioAssay
